Reference: PubChem BioAssay
Activity calls are given as the source filed them.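 How the source made its calls: active means mean z-score across replicates of 1.96 or higher in either the MELAS or the Rieske mutant cell line; inactive means the rest.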

Assay: survival rescue of mitochondrial mutant cells in low glucose, primary screen, MELAS cybrids, Rieske KO mouse fibroblasts, CellTiter-Glo (AID 1508586);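 further: test concentration not given here; z relative to plate mean and SD of compound and empty wells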
Settings: MELAS cybrid survival, CellTiter-Glo 48 h, stronger effect = higher value

| SMILES | z-score |
| --- | --- |
| COC(=O)c1c(NC(=O)c2cccnc2)c2cc(NCc3ccc4c(c3)CCO4)cnc2n1CC(C)C | -0.55 |
| CCN(CC)CCNC(=O)c1cc(-c2cc(C)cs2)cc(S(=O)(=O)N2CCOCC2)c1 | -0.44 (inactive) |
| COC(=O)CN1C(=O)N(CCc2ccccc2)C2(CCN(Cc3ccc4c(c3)OCCO4)CC2)C1=O | -0.212 (inactive) |
| Cc1nn(C)cc1CNc1cc(C(=O)NCc2cn3ccccc3n2)cc(S(=O)(=O)NC(C)C)c1 | -0.236 (inactive) |
| CCN1CCCC1CNC(=O)c1nn(CCOC)c2c1CN(Cc1c(C)nc3sccn13)CC2 (centres undefined) | 0.286 (inactive) |
| Cn1cc(CN2CC(OCc3cccnc3)CN(Cc3cn[nH]c3-c3ccccc3)CC2=O)cn1 (centres undefined) | -0.178 (inactive) |
| O=C(Cn1cnc2ccccc21)N1CCc2c(cc(-c3cccc(Cl)c3)c(=O)n2CC2CC2)C1 | 0.334 (inactive) |
| O=C(c1nn(Cc2ccccn2)c2c1CN(C/C=C/c1ccco1)CC2)N1CCc2ccccc2C1 | -0.442 (inactive) |
| O=C(Nc1ccccc1Cl)N[C@H]1C[C@H]2C(=O)N[C@H](Cc3ccc(O)cc3)C(=O)N2C1 | -0.242 (inactive) |
| C[C@H]1NC(=O)[C@H]2CN(C(=O)Oc3ccc(Cl)cc3)CCN2C1=O | -0.514 (inactive) |
| O=C1N[C@@H](COCc2ccccc2)C(=O)N2C[C@@H](NCc3cnn(-c4cccc(F)c4)c3)C[C@@H]12 | 1.94 (inactive) |
| Cc1csc(-c2cc(C(=O)NCCC3CCCN3C)cc(S(=O)(=O)N3CCOCC3)c2)c1 (centres undefined) | 4.59 (active) |
| COc1cc(CN2CCc3c(c(C(=O)NCCCN4CCOCC4)nn3C)C2)cc2c1OCO2 | 0.109 (inactive) |
| CC(C)[C@@H]1NC(=O)[C@@H]2C[C@H](NC(=O)OCc3ccccc3)CN2C1=O | -0.138 (inactive) |
| CCN1C(=O)N(C)C(=O)C12CCN(Cc1cc3oc(C)c(-c4ccccc4)c3cc1OC)CC2 | -0.0202 (inactive) |
| C[C@H](O)[C@H]1NC(=O)[C@@H]2C[C@H](NC(=O)Nc3cccc(F)c3)CN2C1=O | 0.0941 (inactive) |
| COCCN1C(=O)N(C2Cc3ccccc3C2)C(=O)C12CCN(Cc1cnn(C)c1C)CC2 | -0.225 (inactive) |
| Cc1ccc(C(C)CCN2CCc3c(c(C(=O)N4CCC(O)CC4)nn3CCc3ccccc3)C2)o1 (centres undefined) | -0.676 (inactive) |
| COc1cccc(COC2CN(CCc3ccccc3)C(=O)CN(C(=O)CN3CCOC3=O)C2)c1 (centres undefined) | -0.0866 (inactive) |
| Cc1ccnn1CCC(=O)N1CC(=O)N(CC(C)C)CC(OCc2ccccn2)C1 (centres undefined) | -0.157 (inactive) |

| SMILES | z-score |
| --- | --- |
| CN(C)c1ncc(CN2CCc3c(cc(Cc4ccccc4)c(=O)n3Cc3ccc(F)cc3)C2)s1 | -0.5 (inactive) |
| COc1ccccc1CNC1CCc2c(c(C(=O)N3CCc4ccccc4C3)nn2C)C1 (centres undefined) | -0.107 (inactive) |
| COc1ccc(CN2C[C@@H](CN3CCOCC3)C[C@@H](C(=O)NCC(C)C)C2)cc1OC | 0.036 (inactive) |
| CC(C)CCNc1cc(C(=O)N[C@H]2CCCCNC2=O)cc(S(=O)(=O)NC(C)C)c1 | -0.205 (inactive) |
| COC(=O)c1c(NC(=O)Cc2ccccc2)c2cc(NCc3nccs3)cnc2n1CC(C)C | -0.876 (inactive) |
| Cn1ccnc1CN1C[C@@H](CN2CCOCC2)C[C@@H](C(=O)N2CCCC2)C1 | 0.188 (inactive) |
| COc1cc(CN2CCc3c(cc(Cc4ccccc4C)c(=O)n3CC3CC3)C2)ccc1O | -0.322 (inactive) |
| Cc1csc(-c2cc(C(=O)N(C)C3CCN(C)CC3)cc(S(=O)(=O)N3CCOCC3)c2)c1 | -0.654 (inactive) |
| COc1ccccc1C(=O)N1CCN2C(=O)[C@@H]3CSCN3C(=O)[C@H]2C1 | -0.216 (inactive) |
| CN1C(=O)N(Cc2ccccc2)C2(CCN(Cc3nc4ccccc4n3C)CC2)C1=O | 0.0463 (inactive) |
| Cc1cnc(CNC(=O)c2cc(-c3ccccc3)cc(S(=O)(=O)N3CCN(C)CC3)c2)cn1 | 0.213 (inactive) |
| COC(=O)c1c(NC(=O)C2CC2)c2cc(NC3CCOCC3)cnc2n1Cc1ccccc1 | -0.892 (inactive) |
| CC(C)CN1CC(OCc2cccc(F)c2)CN(C(=O)Cn2cnc3ccccc3c2=O)CC1=O (centres undefined) | -0.0292 (inactive) |
| C[C@@H](NC(=O)N[C@H]1C[C@H]2C(=O)N[C@H](Cc3ccc(O)cc3)C(=O)N2C1)c1ccccc1 | -0.3 (inactive) |
| COc1cccc(COC2CN(Cc3ccccn3)C(=O)CN(C(=O)c3ccc(C)s3)C2)c1 (centres undefined) | -0.406 (inactive) |
| CN1CCCc2cc(C(=O)N3CC(=O)N(Cc4ccccc4)CC(OCc4ccccn4)C3)ccc21 (centres undefined) | -0.626 (inactive) |
| CC(C)CNC(=O)[C@@H]1C[C@H](CN2CCOCC2)CN(Cc2ccc(O)cc2)C1 | -0.104 (inactive) |
| COc1ccc(CCn2nc(C(=O)N(C)C)c3c2CCN(C(=O)c2csc4c2CCCC4)C3)cc1 | -0.0604 (inactive) |
| CC(C)CNc1cc(C(=O)NC2Cc3ccccc3C2)cc(S(=O)(=O)NC(C)C)c1 | 0.0668 (inactive) |
